From the supplement of paper PMC8975748
± gives the standard deviation of the averaged measurements.

Key:
[1] = system: Saccharomyces cerevisiae BY4741 SeMeCo community; experiment: z-score of subpopulation abundance vs DMSO median, subpopulation auxotrophic for M; higher = larger share of this subpopulation than in DMSO controls; conditions: 10 µM; 24 h; SM minimal medium; subpopulation (auxotrophy): M
Procedure, shortened: (§1)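 Four plasmids, each restoring a single auxotrophy and encoding a distinct fluorescent protein, were carried by a Saccharomyces cerevisiae BY4741 community. After overnight growth to OD600 1.0 and dilution to 0.3, 70 µl per well was grown for 24 h in minimal SM medium on 384-well plates acoustically predosed with library drugs at 10 µM final. Following paraformaldehyde fixation, automated confocal microscopy was used, with single-auxotroph fluorescent strains defining thresholds and autofluorescence correction. Subpopulation abundance was then scored as a z-score against the vehicle-well median.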

[2] = system: Saccharomyces cerevisiae BY4741 SeMeCo community; experiment: z-score of subpopulation abundance vs DMSO median, subpopulation auxotrophic for H; higher = larger share of this subpopulation than in DMSO controls; conditions: 10 µM; 24 h; SM minimal medium; subpopulation (auxotrophy): H
Procedure, shortened: as §1

[3] = system: Saccharomyces cerevisiae BY4741 SeMeCo community; experiment: z-score of subpopulation abundance vs DMSO median, subpopulation auxotrophic for LM; higher = larger share of this subpopulation than in DMSO controls; conditions: 10 µM; 24 h; SM minimal medium; subpopulation (auxotrophy): LM
Procedure, shortened: as §1

[4] = system: Saccharomyces cerevisiae BY4741 SeMeCo community; experiment: z-score of subpopulation abundance vs DMSO median, subpopulation auxotrophic for HM; higher = larger share of this subpopulation than in DMSO controls; conditions: 10 µM; 24 h; SM minimal medium; subpopulation (auxotrophy): HM
Procedure, shortened: as §1

[5] = system: Saccharomyces cerevisiae BY4741 SeMeCo community; experiment: z-score of subpopulation abundance vs DMSO median, subpopulation auxotrophic for UM; higher = larger share of this subpopulation than in DMSO controls; conditions: 10 µM; 24 h; SM minimal medium; subpopulation (auxotrophy): UM
Procedure, shortened: as §1

[6] = system: Saccharomyces cerevisiae BY4741 SeMeCo community; experiment: z-score of subpopulation abundance vs DMSO median, subpopulation auxotrophic for HL; higher = larger share of this subpopulation than in DMSO controls; conditions: 10 µM; 24 h; SM minimal medium; subpopulation (auxotrophy): HL
Procedure, shortened: as §1

[7] = system: Saccharomyces cerevisiae BY4741 SeMeCo community; experiment: z-score of subpopulation abundance vs DMSO median, subpopulation auxotrophic for HLM; higher = larger share of this subpopulation than in DMSO controls; conditions: 10 µM; 24 h; SM minimal medium; subpopulation (auxotrophy): HLM
Procedure, shortened: as §1

[8] = system: Saccharomyces cerevisiae BY4741 SeMeCo community; experiment: z-score of subpopulation abundance vs DMSO median, subpopulation auxotrophic for HUM; higher = larger share of this subpopulation than in DMSO controls; conditions: 10 µM; 24 h; SM minimal medium; subpopulation (auxotrophy): HUM
Procedure, shortened: as §1

[9] = system: Saccharomyces cerevisiae BY4741 SeMeCo community; experiment: z-score of subpopulation abundance vs DMSO median, subpopulation auxotrophic for LUM; higher = larger share of this subpopulation than in DMSO controls; conditions: 10 µM; 24 h; SM minimal medium; subpopulation (auxotrophy): LUM
Procedure, shortened: as §1

[10] = system: Saccharomyces cerevisiae BY4741 SeMeCo community; experiment: z-score of subpopulation abundance vs DMSO median, subpopulation auxotrophic for HLUM; higher = larger share of this subpopulation than in DMSO controls; conditions: 10 µM; 24 h; SM minimal medium; subpopulation (auxotrophy): HLUM
Procedure, shortened: as §1

[11] = system: Saccharomyces cerevisiae BY4741 SeMeCo community; experiment: mean cell size (pixel area) (pixels); higher = larger cells; conditions: 10 µM; 24 h; SM minimal medium
Procedure, shortened: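 In this assay, mean cell pixel area per well was obtained from automated confocal images of paraformaldehyde-fixed yeast analysed in Harmony. The cells were a Saccharomyces cerevisiae BY4741 community with four plasmids, each complementing one auxotrophy and carrying a fluorescent marker, grown for 24 h in SM medium with drug at a final 10 µM in 384-well plates. Values are averaged across 3 replicates. Same SeMeCo high-content imaging drug screen: Selleck FDA-approved drugs at 10 µM, 24 h in SM medium, 384-well plates, 3 replicates.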

[12] = system: Saccharomyces cerevisiae BY4741 SeMeCo community; experiment: z-score of prototroph abundance vs DMSO median; higher = larger share of this subpopulation than in DMSO controls; conditions: 10 µM; 24 h; SM minimal medium; subpopulation (auxotrophy): Prototroph
Procedure, shortened: as §1

[13] = system: Saccharomyces cerevisiae BY4741 SeMeCo community; experiment: z-score of subpopulation abundance vs DMSO median, subpopulation auxotrophic for L; higher = larger share of this subpopulation than in DMSO controls; conditions: 10 µM; 24 h; SM minimal medium; subpopulation (auxotrophy): L
Procedure, shortened: as §1

[14] = system: Saccharomyces cerevisiae BY4741 SeMeCo community; experiment: z-score of subpopulation abundance vs DMSO median, subpopulation auxotrophic for U; higher = larger share of this subpopulation than in DMSO controls; conditions: 10 µM; 24 h; SM minimal medium; subpopulation (auxotrophy): U
Procedure, shortened: as §1

[15] = system: Saccharomyces cerevisiae BY4741 SeMeCo community; experiment: z-score of subpopulation abundance vs DMSO median, subpopulation auxotrophic for HU; higher = larger share of this subpopulation than in DMSO controls; conditions: 10 µM; 24 h; SM minimal medium; subpopulation (auxotrophy): HU
Procedure, shortened: as §1

[16] = system: Saccharomyces cerevisiae BY4741 SeMeCo community; experiment: z-score of subpopulation abundance vs DMSO median, subpopulation auxotrophic for LU; higher = larger share of this subpopulation than in DMSO controls; conditions: 10 µM; 24 h; SM minimal medium; subpopulation (auxotrophy): LU
Procedure, shortened: as §1

Row | Structure (SMILES) | z-score of subpopulation abundance [1] | z-score of subpopulation abundance [2] | z-score of subpopulation abundance [3] | z-score of subpopulation abundance [4] | z-score of subpopulation abundance [5] | z-score of subpopulation abundance [6] | z-score of subpopulation abundance [7] | z-score of subpopulation abundance [8] | z-score of subpopulation abundance [9] | z-score of subpopulation abundance [10] | mean cell size [11] | z-score of prototroph abundance [12] | z-score of subpopulation abundance [13] | z-score of subpopulation abundance [14] | z-score of subpopulation abundance [15] | z-score of subpopulation abundance [16]
1 | CCN1CCN(C(=O)N[C@@H](C(=O)N[C@@H]2C(=O)N3C(C(=O)O)=C(CSc4nnnn4C)CS[C@H]23)c2ccc(O)cc2)C(=O)C1=O [Cefoperazone] | 0.6 | 0.43 | 1.36 | 0.3 | 0.26 | 0.07 | 0.34 | -0.49 | 0.47 | 0.24 | – | – | – | – | – | –
2 | CCCC1CC(C(=O)NC(C(C)Cl)C2OC(SC)C(O)C(O)C2O)N(C)C1 (stereo not given) [Clindamycin alcoholate] | 0.25 | 0.65 | – | 0.91 | – | 1.2 | – | 0.14 | 0.51 | -0.12 | 12.1 ± 0.19 | -0.45 | 1.51 | -0.8 | -0.93 | –
3 | CC1=C(C(=O)OCCN(Cc2ccccc2)c2ccccc2)C(c2cccc([N+](=O)[O-])c2)C(P2(=O)OCC(C)(C)CO2)=C(C)N1 (stereo not given) [Efonidipine] | 0.03 | 1.79 | 2.26 | 1.87 | 0.8 | 0.79 | – | 1.54 | 2.5 | 1.4 | 12.6 ± 0.14 | -1.56 | 0.97 | 0.34 | – | –
4 | COc1ccc(C[C@H](N)C(=O)N[C@H]2[C@@H](O)[C@H](n3cnc4c(N(C)C)ncnc43)O[C@@H]2CO)cc1 [Puromycin 2HCl] | 0.81 | -0.66 | -0.47 | 0 | 1.61 | -0.16 | -0.12 | 0.39 | -0.39 | -0.22 | 12.5 ± 0.13 | -0.54 | – | 0.92 | 0.15 | -0.06
5 | C[C@H]1c2cccc(O)c2C(O)=C2C(=O)[C@]3(O)C(O)=C(C(N)=O)C(=O)[C@@H](N(C)C)[C@@H]3[C@@H](O)[C@@H]21 [Doxycycline monohydrate] | -0.88 | 0.17 | 0 | -1.15 | -1.13 | -0.19 | – | -0.92 | 0.2 | 0.42 | – | – | 0.54 | – | -1.42 | -0.41
6 | OB1OCc2cc(F)ccc21 [Tavaborole (AN-2690)] | 1 | 14.2 | 6.17 | 27.5 | 7.1 | 17.6 | – | 16.9 | 16.4 | 47.7 | 14 ± 0.24 | -16.4 | 0.22 | -3.62 | 5.21 | –
7 | O=C1[C@@H]2[C@H]3CC[C@H](C3)[C@@H]2C(=O)N1C[C@@H]1CCCC[C@H]1CN1CCN(c2nsc3ccccc23)CC1 [lurasidone] | -0.62 | 0.55 | 0.39 | -0.31 | -1.38 | 0.22 | -0.11 | -0.45 | -0.46 | -0.82 | 12.19 ± 0.019 | 0.9 | 0.42 | -1.4 | -0.35 | –
8 | O=C(O[C@H]1CN2CCC1CC2)N1CCc2ccccc2[C@@H]1c1ccccc1 [Solifenacin succinate] | 0.77 | -0.91 | 0.27 | 0 | 1.06 | 0.67 | – | 0.3 | 0.68 | 0.94 | 12.1 ± 0.28 | -0.49 | – | – | 0.28 | 0.43
9 | NC(=N\CCCCCC/N=C(N)/N=C(\N)Nc1ccc(Cl)cc1)/N=C(\N)Nc1ccc(Cl)cc1 [Chlorhexidine diacetate] | – | 0.93 | -0.7 | – | -1.2 | 1.03 | 1.2 | -0.61 | – | – | 11.5 ± 0.11 | 1.46 | -0.29 | -0.99 | -0.08 | -1.43
10 | CN(Cc1cnc2nc(N)nc(N)c2n1)c1ccc(C(=O)N[C@@H](CCC(=O)O)C(=O)O)cc1 [Methotrexate disodium] | -6.18 | 15.3 | -1.46 | 1.68 | -5.52 | 10.8 | – | -2.01 | -1.74 | 19.8 | 15.01 ± 0.07 | 0.74 | -0.58 | -4.34 | -1.36 | -3.33
11 | Cc1cc2c(s1)Nc1ccccc1N=C2N1CCN(C)CC1 [Olanzapine] | – | -0.12 | 0.65 | 0.2 | 0.07 | -0.15 | -0.05 | -0.5 | -0.6 | – | 12.5 ± 0.2 | 0.17 | -0.11 | -0.29 | 0.19 | -0.6
